Test results published in the OligoGym collection.

These sequences were tested against LAMB4 (assay: pooled miR-30 sensor sort-seq; sequence = guide strand). Conditions: shRNA.
Note: reference of the scale not given here.

In order of rising sensor-assay potency score (higher = more potent):
1. TTGCTCTTTCTATTGTATCTTT  -0.796
2. TTGACTTTTAAGAATTTCCCAG  -0.128
3. TTTAGCTGCATGATTTGTCTTC  -0.0764
4. TATTGTATCTTTCAGATCTTGA  0.0271
5. TATTTTGACAAGTTCATCGGTT  0.404
6. TTTGACTGTAGAGTCTTGGGTA  0.734

What follows are sequences tested against LAMC1 in the same assay as above. Conditions: shRNA.

In order of falling sensor-assay potency score (higher = more potent):
1. TAGGACTTGAGAACTTTGGGAT  0.474
2. TTGACTTCAAGTTCCTTCCCTC  0.467
3. TTCGCTTGTTCATACTTCCTAT  0.107
4. TACATTTACATCTGCCACCTAC  -0.06
5. TTGTCTTTGCAAACACATCTTC  -0.117
6. TTCTTTTGGACAGCGCTCGCGA  -0.297
7. TATGAGACTCTCTAATTCCTGG  -0.463
8. TTCATCAGTACACAAGGCCTGC  -0.475
9. TTCAATATTACATTCATCTATG  -0.485
10. TTCCTTTAGTCTATCCTCGAAG  -0.66
11. TTTGCAATTACACACCAGCTTA  -0.786
12. TCGTTCTTCATACACTCGCTTG  -1.26
